Assay results taken from the supplement of paper PMC10849652.
Targets with a hit are over-represented here; the source holds about 8,800 in all. About 0.5% of all pairs of compound and target were hits.

Tests used:
Assay in all cases: log2 fold change, soluble protein after heating vs DMSO (PISA); higher = thermal stabilisation; K562 lysate, 10 uM; active = over 0.2 and 3.5 SD of the protein, either way, in both replicates (recomputed)
[1] = compound: NCC(=O)Nc1ccc(-n2nc(C(F)(F)F)cc2-c2ccc3c(ccc4ccccc43)c2)cc1
Summary of the method: (§1)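 Thermal stability, expressed as log-two fold change relative to solvent controls, is given from duplicates. Crude K562 extract in PBS pH 7.4 with 1 mM MgCl2, at 1 mg/mL protein, was treated with 10 μM compound for 30 min and heated in aliquots for 3 min across 48°C-58°C. After pooling, adjustment to 0.5% NP-40 at 4°C and centrifugation at 21,000xg for 90 min, supernatant protein was measured by TMTpro 16plex LC-MS/MS with channel sums equalised.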

nilotinib = compound: Cc1cn(-c2cc(NC(=O)c3ccc(C)c(Nc4nccc(-c5cccnc5)n4)c3)cc(C(F)(F)F)c2)cn1 [nilotinib]
Summary of the method: as §1

[2] = compound: Cc1nc(Nc2n[nH]c3c2CN(C(=O)N[C@H](CN(C)C)c2ccccc2)C3(C)C)c2sccc2n1
Summary of the method: as §1

dasatinib = compound: Cc1nc(Nc2ncc(C(=O)Nc3c(C)cccc3Cl)s2)cc(N2CCN(CCO)CC2)n1 [dasatinib]
Summary of the method: as §1

[3] = compound: Cc1ncc(-c2ccnc(Nc3ccc(S(C)(=O)=O)cc3)n2)n1C(C)C
Summary of the method: as §1

[4] = compound: Cn1cc(-c2ccc3c(c2)CCN3C(=O)Cc2cccc(C(F)(F)F)c2)c2c(N)ncnc21
Summary of the method: as §1

quisinostat = compound: Cn1cc(CNCC2CCN(c3ncc(C(=O)NO)cn3)CC2)c2ccccc21 [quisinostat]
Summary of the method: as §1

tipifarnib = compound: Cn1cncc1[C@@](N)(c1ccc(Cl)cc1)c1ccc2c(c1)c(-c1cccc(Cl)c1)cc(=O)n2C [tipifarnib]
Summary of the method: as §1

[5] = compound: NC(=O)Nc1cc(-c2cccc(F)c2)sc1C(=O)N[C@H]1CCCNC1
Summary of the method: as §1

[6] = compound: NC(=O)c1cnc(N[C@@H]2CCCC[C@@H]2N)nc1Nc1cccc(-n2nccn2)c1
Summary of the method: as §1

[7] = compound: O=C1NC(=O)C(c2cnc3ccccn23)=C1c1cn2c3c(cc(F)cc13)CN(C(=O)N1CCCCC1)CC2
Summary of the method: as §1

entospletinib = compound: c1cn2cc(-c3ccc4cn[nH]c4c3)nc(Nc3ccc(N4CCOCC4)cc3)c2n1 [entospletinib]
Summary of the method: as §1

Measured: log2 fold change

LRPPRC (UniProt H7C3W8)
inactive: [1] 0.792

LIMK1 (UniProt P53667)
Chain of UniProt P53667 (P53667 whole entry, looked up): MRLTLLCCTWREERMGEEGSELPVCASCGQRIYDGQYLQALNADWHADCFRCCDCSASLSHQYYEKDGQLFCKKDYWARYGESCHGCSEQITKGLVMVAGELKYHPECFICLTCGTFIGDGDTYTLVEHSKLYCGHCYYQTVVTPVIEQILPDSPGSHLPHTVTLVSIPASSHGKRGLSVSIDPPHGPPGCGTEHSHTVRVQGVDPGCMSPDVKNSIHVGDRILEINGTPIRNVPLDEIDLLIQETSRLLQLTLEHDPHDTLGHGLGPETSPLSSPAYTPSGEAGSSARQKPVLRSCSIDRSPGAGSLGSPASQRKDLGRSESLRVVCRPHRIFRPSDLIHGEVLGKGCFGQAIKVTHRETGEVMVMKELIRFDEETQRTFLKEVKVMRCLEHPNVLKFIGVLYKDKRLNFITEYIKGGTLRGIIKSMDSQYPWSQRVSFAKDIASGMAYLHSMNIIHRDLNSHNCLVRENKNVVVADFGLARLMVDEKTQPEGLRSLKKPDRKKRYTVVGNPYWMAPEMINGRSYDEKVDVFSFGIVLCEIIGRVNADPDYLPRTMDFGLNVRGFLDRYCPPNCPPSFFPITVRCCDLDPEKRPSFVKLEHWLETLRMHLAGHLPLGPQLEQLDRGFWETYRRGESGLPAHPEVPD
inactive: nilotinib -0.315 | [2] 0.008 | dasatinib 0.4 | [3] 0.031 | [4] 0.146 | quisinostat -0.145 | tipifarnib 0.102 | [5] 0.126 | [6] 0.118 | [1] -0.127 | [7] 0.281 | entospletinib 0.027

MAP3K4 isoform 2 (UniProt Q9Y6R4)
Chain of UniProt Q9Y6R4 (Q9Y6R4 whole entry, looked up): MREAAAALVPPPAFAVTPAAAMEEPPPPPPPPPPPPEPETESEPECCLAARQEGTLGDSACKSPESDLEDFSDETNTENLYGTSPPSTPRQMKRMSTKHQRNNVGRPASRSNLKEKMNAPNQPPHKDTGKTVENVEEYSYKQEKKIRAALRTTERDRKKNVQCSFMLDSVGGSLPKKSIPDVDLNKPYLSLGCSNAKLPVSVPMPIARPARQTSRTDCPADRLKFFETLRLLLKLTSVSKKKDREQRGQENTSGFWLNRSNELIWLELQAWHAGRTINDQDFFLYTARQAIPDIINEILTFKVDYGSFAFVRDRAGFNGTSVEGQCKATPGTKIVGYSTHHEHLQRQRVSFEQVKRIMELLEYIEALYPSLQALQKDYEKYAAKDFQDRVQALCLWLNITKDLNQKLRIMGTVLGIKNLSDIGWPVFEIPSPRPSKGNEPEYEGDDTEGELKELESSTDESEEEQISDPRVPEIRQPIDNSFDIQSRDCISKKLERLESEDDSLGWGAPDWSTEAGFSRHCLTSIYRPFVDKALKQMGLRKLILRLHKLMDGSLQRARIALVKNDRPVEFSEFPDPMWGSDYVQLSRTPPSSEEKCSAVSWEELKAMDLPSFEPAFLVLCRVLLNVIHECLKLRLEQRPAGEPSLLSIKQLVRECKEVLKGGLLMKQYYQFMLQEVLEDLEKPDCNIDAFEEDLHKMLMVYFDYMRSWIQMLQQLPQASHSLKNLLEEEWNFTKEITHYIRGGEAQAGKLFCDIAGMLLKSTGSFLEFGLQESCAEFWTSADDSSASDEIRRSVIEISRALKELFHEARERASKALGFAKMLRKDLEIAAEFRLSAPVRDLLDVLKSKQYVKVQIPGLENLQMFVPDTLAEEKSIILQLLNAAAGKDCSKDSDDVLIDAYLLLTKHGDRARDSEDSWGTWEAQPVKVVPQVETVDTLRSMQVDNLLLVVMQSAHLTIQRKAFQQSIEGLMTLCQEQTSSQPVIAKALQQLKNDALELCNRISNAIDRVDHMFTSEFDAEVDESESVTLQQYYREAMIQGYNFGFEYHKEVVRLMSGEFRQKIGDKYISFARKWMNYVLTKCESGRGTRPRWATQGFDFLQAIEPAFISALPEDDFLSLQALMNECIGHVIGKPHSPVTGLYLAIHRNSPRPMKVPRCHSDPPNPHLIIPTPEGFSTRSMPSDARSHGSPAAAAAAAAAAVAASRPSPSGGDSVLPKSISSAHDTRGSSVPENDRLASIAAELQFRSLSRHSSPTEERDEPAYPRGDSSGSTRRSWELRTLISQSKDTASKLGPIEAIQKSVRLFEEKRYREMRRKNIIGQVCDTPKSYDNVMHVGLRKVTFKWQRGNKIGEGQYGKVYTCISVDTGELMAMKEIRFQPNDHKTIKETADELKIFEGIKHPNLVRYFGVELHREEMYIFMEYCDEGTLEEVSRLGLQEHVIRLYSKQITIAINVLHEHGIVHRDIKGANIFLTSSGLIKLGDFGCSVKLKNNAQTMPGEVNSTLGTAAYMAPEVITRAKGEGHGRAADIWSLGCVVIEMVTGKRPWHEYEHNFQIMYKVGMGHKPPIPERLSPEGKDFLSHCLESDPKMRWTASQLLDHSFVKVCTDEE
inactive: quisinostat 0.009 | [5] 0.112 | [7] 0.034
